Myeloid diff MLP: myeloid differentiation induction | ER-HoxA9 myeloid progenitors, lysozyme-GFP differentiation, flow cytometry | calls only at 10 µM | actives 1% (n = 360,000) | AID 624256;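 active = normalized GFP-positive differentiation at or above the plate's own cutoff, the solvent-only control mean plus 3 SD; inconclusive = no clear call, values can overlap the other calls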;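 also: cells exposed to compound for four days before flow analysis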
NPR1 activator: GC-A (human) enzyme activation; actives 0.14% (n = 370,000); activation, % at 10 µM; HEK293 GC-A cells, cGMP TR-FRET, EC30 ANP; 0% at EC30 ANP, 100% saturating ANP; in the data active = activation above about 40%
Granule exo inh: lytic granule exocytosis inhibition | TALL-104 LAMP-1 surface exposure, flow cytometry; cells stimulated with thapsigargin and PMA | inhibition, % at 10 µM | actives 0.66% (n = 360,000);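 active = inhibition above about 55%, limit read from the data; inconclusive = no clear call, values can overlap the other calls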
GC-B act: GC-B (human) receptor activation; P20594; HEK293-GC-B cells, CNP EC30, cGMP TR-FRET; 0% at EC30 CNP, 100% saturating CNP; activation, % at 10 µM; actives 0.11% (n = 370,000);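 active = activation at 10 µM reaching about 35% in either raw or pattern-adjusted values, limit read from the data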
Target sequence (P20594 whole entry, looked up): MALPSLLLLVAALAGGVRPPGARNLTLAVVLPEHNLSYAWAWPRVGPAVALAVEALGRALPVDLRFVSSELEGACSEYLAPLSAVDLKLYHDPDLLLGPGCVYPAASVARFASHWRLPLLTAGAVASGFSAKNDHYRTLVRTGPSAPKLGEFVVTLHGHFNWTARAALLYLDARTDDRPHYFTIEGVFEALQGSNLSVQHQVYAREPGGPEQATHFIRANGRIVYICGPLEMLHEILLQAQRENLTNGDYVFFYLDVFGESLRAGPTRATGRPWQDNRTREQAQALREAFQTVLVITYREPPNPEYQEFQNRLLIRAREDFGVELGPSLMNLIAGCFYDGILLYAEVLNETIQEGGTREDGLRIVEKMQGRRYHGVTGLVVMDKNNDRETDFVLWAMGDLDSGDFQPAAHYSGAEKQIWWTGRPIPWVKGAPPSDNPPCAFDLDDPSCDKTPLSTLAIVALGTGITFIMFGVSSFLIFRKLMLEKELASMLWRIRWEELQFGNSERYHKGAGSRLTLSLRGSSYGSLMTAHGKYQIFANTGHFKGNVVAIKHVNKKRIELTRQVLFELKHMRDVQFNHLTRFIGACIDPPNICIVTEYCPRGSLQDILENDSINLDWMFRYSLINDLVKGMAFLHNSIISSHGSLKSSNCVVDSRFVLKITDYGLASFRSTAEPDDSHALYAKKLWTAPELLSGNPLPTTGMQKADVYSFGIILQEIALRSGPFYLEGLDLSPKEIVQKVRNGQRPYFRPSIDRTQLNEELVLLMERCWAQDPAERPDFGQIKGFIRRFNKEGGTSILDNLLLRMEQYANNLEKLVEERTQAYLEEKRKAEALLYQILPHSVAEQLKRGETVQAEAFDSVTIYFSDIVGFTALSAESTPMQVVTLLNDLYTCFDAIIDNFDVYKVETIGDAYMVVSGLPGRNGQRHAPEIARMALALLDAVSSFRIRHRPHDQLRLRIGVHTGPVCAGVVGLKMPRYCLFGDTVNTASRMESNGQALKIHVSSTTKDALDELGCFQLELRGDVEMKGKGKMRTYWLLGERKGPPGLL
The depositor's hits bear a star; i = inactive; ? = inconclusive; . = not tested or not shown; + = active, no number. Rows were chosen to be rich in hits. Some 1.8% of all compounds tested hit in one or more screens of this group.

SMILES | Myeloid diff MLP | NPR1 activator | Granule exo inh | GC-B act
O=C(/C=C/c1cccc(F)c1)Nc1cc(S(=O)(=O)N2CCOCC2)ccc1N1CCCC1 | i | 2.6 | 2.2 | 2.8
CCN(CC)CCn1c2c(c(SCC(=O)Nc3ccc(C(C)C)cc3)nc1=O)CCCC2 | i | -1.4 | 11.2 | 3.9
CCn1c2ccccc2c2cc(NC(=O)c3ccc(Br)o3)ccc21 | + | -4.6 | 0.1 | -0.1
CN(C)c1ccc(C=c2c3ccccc3n3c2c2c([n+]3C)CCCC2)cc1 | ? | 10.3 | 70.2* | -15.0
Cc1ccccc1-c1cnc(C(O)c2ccc(F)cc2)[nH]1 (centres undefined) | i | -0.1 | -0.7 | 3.3
COC(=O)[C@]12C[C@H](CC(=O)N3CCN(C(=O)C4CC4)CC3)C(=O)N(Cc3ccco3)C1=C[C@H](C(C)C)O[C@@H]2C1CC1 | . | 4.4 | . | -5.0
Cc1cc2c(C)cc(=O)[nH]c2cc1NC(=O)CCl | i | -1.7 | -2.9 | -6.1
Clc1ccc(-c2ccc(/C=N/Nc3cc(N4CCOCC4)nc(N4CCOCC4)n3)o2)cc1 | i | 2.5 | 82.7* | -9.1
C[C@H](O)[C@@H]1CN2CCc3ccc(N4CCOCC4)cc3[C@@H]2C[C@@H]1N(C)C(=O)c1ccco1 | . | 1.4 | . | -0.9
COc1ccc(-c2ccnc3[nH]n(-c4ccccc4)c(=O)c23)cc1 | + | -5.2 | -5.2 | -8.4
CSCCCNc1nc(C)nc2c1nnn2Cc1ccccc1 | . | 10.6 | . | 8.5
COc1ccc(Nc2nc(Cl)c(C=O)s2)cc1 | + | . | 5.4 | .
O=[N+]([O-])c1cc(S(=O)(=O)N2CCCCCC2)ccc1F | i | 8.0 | 1.4 | 47.8*
C=CCN(CC#CC1=CCCCC1)CC1CC1 | . | 0.3 | . | 7.5
CCOC(=O)C1=C(CSc2nc(CC)c(C)cc2C#N)OC(N)=C(C#N)C1c1ccc(OC)cc1 (centres undefined) | + | -6.7 | 0.8 | -6.5
CN(C)c1ccc(-c2ccnc3c2CC(C)(C(=O)NCc2ccccc2)O3)cc1 (centres undefined) | + | -0.7 | 0.0 | 2.8
C/C(=N/N=C(\C)c1ccccc1O)c1ccccc1O | i | 0.1 | -1.5 | -6.6
COc1ccc(S(=O)(=O)N2CCC(C(=O)Nc3ccc4c(c3)OCCO4)CC2)cc1OC | i | 1.5 | -3.1 | -4.0
Cc1cc(C(=O)N/N=C\c2cc(C(C)(C)C)ccc2O)n[nH]1 | + | . | -0.5 | .
c1ccc(CNc2ncnc3c2cnn3Cc2ccccc2)cc1 | + | 2.8 | -1.0 | -0.3
Cc1ccc(-c2nn(-c3ccccc3)cc2CO)cc1 | i | 2.1 | -4.2 | -7.4
CN(C)S(=O)(=O)c1ccc(C(=O)Nc2ccccc2OC(F)(F)C(F)F)cc1 | + | 3.2 | -0.5 | -0.4
O=C(N[C@@H](Cc1ccccc1)C(=O)Nc1ccc(F)cc1)C1CCNCC1 | i | -0.1 | -2.6 | -1.2
COc1cc(OC)cc(C(=O)N2CCC(n3c(C)nc4cc(F)ccc43)CC2)c1 | + | 0.1 | 0.7 | 0.3
Clc1nssc1=Nc1ccc(Br)cc1 | i | 15.2 | 59.0* | 18.8
SMILES | Myeloid diff MLP | NPR1 activator | Granule exo inh | GC-B act
Cc1ccccc1OCCOC(=O)c1c(-c2ccccc2)noc1C | ? | -3.3 | 94.5* | -4.6
CCC1(C2C=COC=C2)NC(=O)NC1=O (centres undefined) | i | 1.3 | 5.1 | 0.8
CC(C)OC(=O)c1cc(C(=O)c2cc(Cl)ccc2O)coc1=N | + | -5.3 | 0.7 | -4.6
C=C(C)CSc1nc(N)c2c(C)c(C)sc2n1 | i | 2.2 | -2.2 | -5.4
C[N+](C)=C1SCC(C)(/C=N/O)S1 (centres undefined) | i | 2.3 | 107.5* | 3.6
CCOC(=O)C1(C)CCCN(C(=O)c2ccc(C#N)cc2)C1 (centres undefined) | i | 1.6 | 1.2 | 1.3
CCOC(=O)[C@H]1[C@H]2COc3ccc(Cl)cc3[C@@H]2N2C(=O)CN(Cc3ccc(Cl)cc3)C(=O)[C@@]12C | i | -4.2 | -0.3 | -9.4
COCCn1c(SCC(=O)Nc2ccc(NC(C)=O)cc2)nc2c([nH]c3ccccc32)c1=O | i | -5.9 | 13.6 | -3.3
Cc1ccc2c(CN(C)Cc3ccccc3)cc(=O)oc2c1C | i | 6.9 | -17.6 | 1.4
NC(Cc1ccccc1)c1csc(NC(=O)Nc2ccccc2Oc2ccccc2)n1 (centres undefined) | + | -10.2 | 27.8 | -2.6
CN(C)S(=O)(=O)c1cc(NC(=O)CSc2ncc(C(F)(F)F)cc2Cl)ccc1Cl | + | -2.6 | -1.2 | 0.8
O=C(/C=C/c1ccc(Cl)cc1)Nc1nccs1 | + | 2.9 | 0.0 | -7.4
CN(C)c1ccc(/C=C/c2nc3ccccc3c(=O)n2-c2ccc(C(=O)O)cc2)cc1 | + | 0.6 | 6.2 | 0.7
